Bioassay records deposited in PubChem by several laboratories.
In the library only some 4.1% were active in any assay of this set; here they are far more common.
Jurkat NFkB inh – inhibitors of the PMA/ionomycin-induced NF-kB reporter in Jurkat cells. AID 435003. inhibition, % at 4 µM. PMA/ionomycin-induced NF-kB luciferase reporter, luminescence. 330,000 tested, 0.53% active; in the data active = inhibition above about 50%
Gli-Sufu block – Gli-Sufu pathway antagonism. inhibition, % at 5 µM. Sufu-KO-LIGHT fibroblasts, Gli luciferase reporter luminescence. 340,000 tested, 0.74% active;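 active = inhibition above about 55%, limit read from the data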
Mdm2-MdmX inh – inhibitors of human Mdm2/MdmX interaction | O15151+Q00987 | SaOS-2 split-luciferase Mdm2/MdmX complementation, luminescence | inhibition, % at 8 µM | 330,000 tested, 3% active | AID 485346;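 active = inhibition of at least 50% at 8 µM in the primary screen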
Target sequence (O15151 whole entry, looked up): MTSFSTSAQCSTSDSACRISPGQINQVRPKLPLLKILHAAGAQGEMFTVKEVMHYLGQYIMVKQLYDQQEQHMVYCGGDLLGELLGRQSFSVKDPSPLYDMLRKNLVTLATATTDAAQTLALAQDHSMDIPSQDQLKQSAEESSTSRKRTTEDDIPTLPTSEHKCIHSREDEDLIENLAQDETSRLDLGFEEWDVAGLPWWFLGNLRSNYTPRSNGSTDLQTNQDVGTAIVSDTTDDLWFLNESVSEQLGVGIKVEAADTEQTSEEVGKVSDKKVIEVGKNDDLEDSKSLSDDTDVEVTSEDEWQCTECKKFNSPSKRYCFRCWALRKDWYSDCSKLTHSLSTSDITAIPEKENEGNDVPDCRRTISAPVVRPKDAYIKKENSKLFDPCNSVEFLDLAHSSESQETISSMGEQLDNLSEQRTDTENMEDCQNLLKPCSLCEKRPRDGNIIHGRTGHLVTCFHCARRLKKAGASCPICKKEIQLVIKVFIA
Target sequence (Q00987 whole entry, looked up): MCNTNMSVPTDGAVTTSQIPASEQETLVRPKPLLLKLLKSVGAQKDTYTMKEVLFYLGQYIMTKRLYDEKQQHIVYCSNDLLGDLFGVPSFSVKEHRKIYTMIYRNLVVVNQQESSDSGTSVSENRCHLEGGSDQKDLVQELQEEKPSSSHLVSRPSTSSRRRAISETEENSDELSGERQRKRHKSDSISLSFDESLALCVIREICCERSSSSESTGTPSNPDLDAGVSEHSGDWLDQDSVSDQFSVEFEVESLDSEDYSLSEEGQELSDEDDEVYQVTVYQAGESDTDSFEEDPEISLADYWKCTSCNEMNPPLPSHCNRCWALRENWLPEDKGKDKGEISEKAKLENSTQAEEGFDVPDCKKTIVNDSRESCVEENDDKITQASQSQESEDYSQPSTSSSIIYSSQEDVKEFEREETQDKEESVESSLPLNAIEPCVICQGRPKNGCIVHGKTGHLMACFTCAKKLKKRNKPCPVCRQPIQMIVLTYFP
697 NFkB inh – lowers PMA/ionomycin-induced NF-kB signal in 697 B cells; 697 B-cell NF-kB luciferase reporter, 16 h; inhibition, % at 4 µM; 330,000 tested, 0.33% active; AID 435022; in the data active = inhibition above about 35%
aSyn 5UTR inh – 5' untranslated region of α-synuclein, MLPCN primary screen. inhibition, % (tested at 7.5 µM). AID 1813. 300,000 tested, 0.82% active. alpha-synuclein 5'UTR reporter, inhibitor activity; in the data active = inhibition above about 60%;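 note: H4 neuroglioblastoma cells stably carrying SNCA 5'UTR luciferase fusion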
KLF5 inh – suppresses KLF5 promoter-driven expression; DLD-1 KLF5 promoter-luciferase reporter, luminescence; inhibition, % at 5 µM; 290,000 tested, 0.23% active; AID 1700;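 active = inhibition above a per-plate limit of that plate's mean compound inhibition plus 3 SD, cut at about 60% in these data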;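 note: higher means less KLF5 promoter-driven luciferase light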
Mdm2-MdmX conf – confirmation of human Mdm2/MdmX interaction inhibitors; shares compounds with Mdm2-MdmX inh; 10,000 tested, 55% active; inhibition, % at 8 µM; Mdm2-MdmX binding, luminescent assay; in the data active = inhibition above about 40%
FLuc counter – full-length luciferase inhibition in Mdm2/MdmX counter-screen; shares compounds with Mdm2-MdmX inh; SaOS-2 full-length luciferase counterscreen, luminescence; inhibition, % at 8 µM; 6,200 tested, 77% active; AID 504607;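 active = mean inhibition at 8 µM reaching about 37%, which flags the compound as non-specific, limit read from the data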;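 note: p53-null SaOS-2 cells with luciferase driven by a doxycycline-inducible promoter; compound on cells about two nights before reading with doxycycline added after day one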
A number is an active result.

For COc1cccc(-c2nn(C)c3sc(C(=O)NCc4ccc(C)o4)cc23)c1 the results were Jurkat NFkB inh inactive, Gli-Sufu block inactive, Mdm2-MdmX inh 70, 697 NFkB inh inactive, aSyn 5UTR inh inactive, KLF5 inh inactive and Mdm2-MdmX conf inactive.
COc1ccc(/C=C2\SC(=S)N(Cc3cccnc3)C2=O)cc1C was read as Jurkat NFkB inh inactive, Gli-Sufu block inactive, Mdm2-MdmX inh 59.2, 697 NFkB inh inactive, aSyn 5UTR inh inactive, KLF5 inh inactive and Mdm2-MdmX conf inactive.
O=C1c2ccccc2C(=O)c2c(Nc3ccc(CCO)cc3)ccc(O)c21 was read as Jurkat NFkB inh inactive, Gli-Sufu block inactive, Mdm2-MdmX inh 72, 697 NFkB inh inactive, aSyn 5UTR inh inactive, KLF5 inh inactive, Mdm2-MdmX conf inactive and FLuc counter inactive.
Screening COc1cccc2cc(-c3cc(=O)oc4cc(C)c(OCC(C)=O)cc34)oc12 returned Jurkat NFkB inh inactive, Gli-Sufu block inactive, Mdm2-MdmX inh 54.5, 697 NFkB inh inactive, aSyn 5UTR inh inactive, KLF5 inh inactive and Mdm2-MdmX conf inactive.
`CC(C)(C)OC(=O)NCCCC[C@H](NC(=O)c1[nH]cnc1C(=O)N[C@@H](Cc1ccccc1)C(=O)OC(C)(C)C)C(=O)OC(C)(C)C` gave Jurkat NFkB inh inactive, Gli-Sufu block inactive, Mdm2-MdmX inh 62, 697 NFkB inh inactive, aSyn 5UTR inh inactive and Mdm2-MdmX conf inactive.
`CCCNC(=O)c1ccc2c(=O)c(O)c(-c3ccsc3)[nH]c2c1` gave Jurkat NFkB inh inactive, Gli-Sufu block inactive, Mdm2-MdmX inh 57, 697 NFkB inh inactive, aSyn 5UTR inh 87 and Mdm2-MdmX conf inactive.
Screening O=C(Nc1cccc(NC(=O)c2ccc(Br)o2)n1)c1ccc(Br)o1 returned Jurkat NFkB inh inactive, Gli-Sufu block inactive, Mdm2-MdmX inh inactive, 697 NFkB inh inactive, aSyn 5UTR inh inactive and KLF5 inh inactive.
`CC(=O)Cn1nnc2sc(-c3ccccc3)cc2c1=O` gave Jurkat NFkB inh inactive, Gli-Sufu block inactive, Mdm2-MdmX inh inactive, 697 NFkB inh inactive, aSyn 5UTR inh inactive and KLF5 inh inactive.
`CCN1CCc2c(sc(NC(=O)c3ccc(S(=O)(=O)N4CCCC4)cc3)c2C(=O)NC)C1` gave Jurkat NFkB inh inactive, Gli-Sufu block inactive, Mdm2-MdmX inh 83, 697 NFkB inh inactive, aSyn 5UTR inh inactive, KLF5 inh inactive and Mdm2-MdmX conf inactive.
For CC1=NN(c2ccc(C)cc2)C(=O)/C1=C\C=C\c1ccccc1 the results were Jurkat NFkB inh inactive, Gli-Sufu block inactive, Mdm2-MdmX inh inactive, 697 NFkB inh inactive, aSyn 5UTR inh inactive and KLF5 inh inactive.
Screening COc1cc2c(cc1OC)CN(C(=O)/C=C/c1ccccc1[N+](=O)[O-])CC2 returned Jurkat NFkB inh inactive, Gli-Sufu block inactive, Mdm2-MdmX inh 61, 697 NFkB inh inactive, aSyn 5UTR inh inactive, KLF5 inh inactive, Mdm2-MdmX conf 53 and FLuc counter 86.
Cn1nnnc1Sc1ncnc2scc(-c3cccc(Br)c3)c12 was read as Jurkat NFkB inh inactive, Gli-Sufu block inactive, Mdm2-MdmX inh 96, 697 NFkB inh inactive, Mdm2-MdmX conf 100 and FLuc counter 49.
COc1ccc(CCNC(=O)C2CCC(CNS(=O)(=O)c3ccccc3)CC2)cc1OC (stereo not given) was read as Jurkat NFkB inh inactive, Mdm2-MdmX inh inactive, 697 NFkB inh inactive, aSyn 5UTR inh inactive and KLF5 inh inactive.
For CN(C)c1ccc(-n2cccc2/C=C/[N+](=O)[O-])cc1 the results were Jurkat NFkB inh inactive, Mdm2-MdmX inh 65, 697 NFkB inh inactive, aSyn 5UTR inh inactive, KLF5 inh inactive and Mdm2-MdmX conf inactive.
O=C(c1ccco1)N1CCN(C(c2coc3ccc(Cl)cc3c2=O)c2nnnn2C2CCCC2)CC1 (stereo not given) was read as Jurkat NFkB inh inactive, Gli-Sufu block inactive, Mdm2-MdmX inh 50.5, 697 NFkB inh inactive, aSyn 5UTR inh inactive, KLF5 inh inactive and Mdm2-MdmX conf inactive.
Screening CCN1CCN(Cc2c(O)ccc3c2O/C(=C\C=C\c2ccccc2)C3=O)CC1 returned Jurkat NFkB inh inactive, Gli-Sufu block inactive, Mdm2-MdmX inh 95.8, 697 NFkB inh inactive, aSyn 5UTR inh inactive, KLF5 inh inactive, Mdm2-MdmX conf 59.3 and FLuc counter 37.3.
COc1ccc(NC(=O)Cn2c(C(C)C)nc(C)cc2=O)cc1Cl was read as Jurkat NFkB inh inactive, Gli-Sufu block inactive, Mdm2-MdmX inh inactive, 697 NFkB inh inactive, aSyn 5UTR inh inactive and KLF5 inh inactive.
COc1ccccc1NC(=O)CCSc1nc(C)cs1 was read as Jurkat NFkB inh inactive, Gli-Sufu block inactive, Mdm2-MdmX inh inactive, 697 NFkB inh inactive, aSyn 5UTR inh inactive and KLF5 inh inactive.
For CCOc1ccc(N2CC(C(=O)Nc3nnc(CC)s3)CC2=O)cc1 (stereo not given) the results were Jurkat NFkB inh inactive, Gli-Sufu block inactive, Mdm2-MdmX inh inactive, 697 NFkB inh inactive, aSyn 5UTR inh inactive and KLF5 inh inactive.
Screening O/N=C(\c1ccccc1)C(O)c1ccccc1 (stereo not given) returned Jurkat NFkB inh inactive, Gli-Sufu block inactive, Mdm2-MdmX inh inactive, 697 NFkB inh inactive, aSyn 5UTR inh inactive and KLF5 inh inactive.
Cc1ccc(S(=O)(=O)N2CCN(C(=O)C3CSC4(C)CCC(=O)N34)CC2)cc1C (stereo not given) was read as Jurkat NFkB inh inactive, Gli-Sufu block inactive, Mdm2-MdmX inh inactive, 697 NFkB inh inactive and aSyn 5UTR inh inactive.
`CN(C)CCCNS(=O)(=O)c1ccc(N2CCC(c3ccc(Cl)cc3)=N2)cc1` gave Jurkat NFkB inh inactive, Mdm2-MdmX inh 100.5, 697 NFkB inh inactive, aSyn 5UTR inh inconclusive, KLF5 inh inactive, Mdm2-MdmX conf 99.5 and FLuc counter inactive.
Nc1c(-c2ccccn2)cnn1-c1nc(-c2ccc(F)cc2)cs1 was read as Jurkat NFkB inh inactive, Gli-Sufu block inactive, Mdm2-MdmX inh inactive, 697 NFkB inh inactive, aSyn 5UTR inh inactive and KLF5 inh inactive.
CCOc1ccc(CCNC(=O)Cn2ncn3nc(-c4ccc(OC)cc4)cc3c2=O)cc1OCC was read as Jurkat NFkB inh inactive, Gli-Sufu block inactive, Mdm2-MdmX inh 59.1, 697 NFkB inh inactive, aSyn 5UTR inh inactive, KLF5 inh inactive and Mdm2-MdmX conf inactive.
Fc1ccccc1Nc1nc2c(s1)CCc1ccccc1-2 was read as KLF5 inh inactive.
